# Fluorescein fluor – fluorescein region autofluorescence; Compound autofluorescence, 480/540 nm, fluorescein-equivalent; stronger effect = higher value; max fluorescein-equivalent concentration, M; 0.91% of 59,000 active; AID 593; in the data active means max fluorescein-equivalent concentration above about 10 nM; inconclusive means between about 1.1 nM and that limit
#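 Read-out is intrinsic compound fluorescence at 480/540 nm (excitation/emission), expressed as dye-equivalent concentration using a fluorescein standard series run on every plate. Compounds sat 15 min at room temperature in 100 mM Tris, pH 8.0.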
# TexasRed autofl – compounds fluorescent in Texas Red spectral region; Compound fluorescence, Texas Red channel, 547/618 nm; stronger effect = higher value; max dye-equivalent concentration, M; 0.06% of 59,000 active; AID 587; in the data active means max dye-equivalent concentration above about 10 nM; inconclusive means between about 1.1 nM and that limit
#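 qHTS profiling of intrinsic compound fluorescence; 100 mM Tris pH 8.0; 15 min RT; ex 547 / em 618 nm; response expressed as Texas Red dye-equivalent concentration from six-point plate standard.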
# Rhodamine fluor – rhodamine region autofluorescence | Rhodamine-region fluorescence, 547/598 nm, Tris buffer; stronger effect = higher value | max dye-equivalent concentration, M | 0.05% of 59,000 active; in the data active means max dye-equivalent concentration above about 11 nM; inconclusive means between about 1.1 nM and that limit
#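 Steps: pin-transfer compounds into pH 8.0 Tris (100 mM), hold 15 min at room temperature, image with a 547/598 nm filter pair, and convert intensities to rhodamine-equivalent concentration using a six-point on-plate rhodamine series.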
# A647 autofl – compound fluoresces in the A647 spectral region; Compound fluorescence, A647 channel (570/671 nm), Tris buffer; 59,000 tested, under 10 active; max dye-equivalent concentration, M;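 further: values scaled relative to a standard on each plate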
#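 Buffer was dispensed, compounds and Alexa 647 standards were pin-transferred, and plates sat 15 min at room temperature. Intensity at 570/671 nm was then converted to dye-equivalent concentration using the plate's A647 standard curve.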
# A488 fluor – A488 region autofluorescence | compound autofluorescence, A488 spectral region, dye equivalency; Compound Type: qHTS ECL - MLSMR | max dye equivalency, M | 0.1% of 59,000 active
#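 Readout is A488 dye-equivalent concentration, calibrated by a per-plate six-point Alexa 488 series. Compounds in 100 mM Tris buffer pH 8.0 were incubated 15 min at room temperature. Plates were imaged using 480 nm excitation/540 nm emission filters.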
# Resorufin autofl – compounds fluorescent in resorufin spectral region; Compound fluorescence, resorufin region 547/598 nm, buffer; stronger effect = higher value; max dye-equivalent concentration, M; 0.04% of 59,000 active
#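 Tris 100 mM pH 8.0; compound added, 15 min RT; CCD imager read, ex 547 nm/em 598 nm; signal normalized to resorufin standard curve (six concentrations per plate) as dye-equivalent concentration.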
# Starred values were filed as active, the others as inactive; i = inactive; ? = inconclusive; ! = a repeat was not active. Shown are actives, neighbours in structure and some others; about 0.96% of the full set was active somewhere. Unless noted, how the calls were made is not given here.
SMILES,Fluorescein fluor,TexasRed autofl,Rhodamine fluor,A647 autofl,A488 fluor,Resorufin autofl
COc1ccc(C(=O)Nc2nc(-c3cccs3)cs2)cc1,?,i,i,1.8e-08,i,i
CCCCN(CCCC)c1nc2ccccc2nc1C(C#N)C(=O)NCCCOC (centres undefined),5.7e-08M*,i,i,1.6e-08,?,i
COc1cc(/C=C/C2=NC(=O)C(C)(C)O2)ccc1O,3e-08M*,i,i,1e-09,i,i
O=S(=O)(Nc1nc2ccccc2[nH]1)c1ccc(Cl)cc1,i,i,i,5.8e-08,i,i
CCOn1c(=O)c(-c2cc3ccccc3o2)[n+]([O-])c2ccccc21,1.3e-07M*,i,i,1.4e-08,?,i
COc1cc(C2C3=C(CC(C)(C)CC3=O)Nc3c2c(=O)[nH]c(=O)n3Cc2ccccc2)ccc1O (centres undefined),?,i,i,1e-09,i,i
Cc1sccc1C1C(C#N)=C(N)SC(N)=C1C#N,1.2e-08M*,i,i,2.7e-08,i,i
O=C(Nc1cccc2cccnc12)[C@@H]1[C@@H](C(=O)O)[C@H]2CC[C@@H]1O2,i,i,i,1e-09,i,i
Nc1ccc(N(S(=O)(=O)c2ccccc2)S(=O)(=O)c2ccccc2)c(Cl)c1,?,i,i,2.2e-08,i,i
Cc1nnc2sc(-c3ccc(NC(=O)c4ccc(-c5ccc(Cl)cc5Cl)o4)cc3)nn12,1.2e-08M*,?,?,2.8e-08,i,?
COc1ccc(N=c2oc3cc(O)ccc3cc2C(=O)NCC2CCCO2)c(OC)c1 (centres undefined),1.4e-08M*,i,i,2.6e-08,i,i
CC(C)N1CC=C2C(C#N)=C(N)C(C#N)(C#N)C(c3ccccc3)C2C1 (centres undefined),1.6e-07M*,i,i,5.5e-08,?,i
CCOc1ccc(/C=c2\sc3nc(-c4ccco4)nn3c2=O)cc1OCC,1.2e-07M*,i,i,7.2e-09,?,i
CCOC(=O)c1sc(SCC(=O)Nc2ccc(N(C)C)cc2)nc1N,i,i,i,1.5e-08,i,i
O=C1N=C(O)CN1/N=C\c1ccc(-c2ccc([N+](=O)[O-])cc2)o1,4.2e-08M*!,?,i,1e-09,?,i
COc1ccccc1/C=c1\sc2nc(-c3ccco3)nn2c1=O,i,i,i,6.3e-09,i,i
COc1cccc2c1C(=O)c1c(O)c3c(c(O)c1C2=O)C[C@@](O)(C(C)=O)C[C@@H]3O[C@H]1C[C@H](N)[C@H](O)[C@H](C)O1,2.2e-07M*,6.5e-08M*,6.4e-08M*,3.3e-09,?,5.9e-08M*
CCN1CC2=C(OC(N)=C(C#N)C2c2ccccc2)/C(=C\c2ccccc2)C1 (centres undefined),i,i,i,1e-09,i,i
N#CC(C(=O)NC1CC1)c1nc2ccccc2nc1N1CCCC1 (centres undefined),1.8e-07M*,?,i,8.2e-09,?,i
Cn1cc[nH]c1=S,2.2e-08M*,i,i,1.8e-08,i,i
N#CC(C(=O)NC1CCCCC1)c1nc2ccccc2nc1N1CCCCC1 (centres undefined),?,i,i,2.2e-08,i,i
CC(=O)N1C(=O)C(=C2C=C(C)OC(C)=C2)c2ccccc21,2.3e-07M*,i,i,1.9e-08,1.3e-08M*,i
COc1ccc(NC(=O)N2CC[C@@]3(CCCN(C(=O)c4cccc(F)c4)C3)C2)cc1,i,i,i,1.9e-08,i,i
Cc1cc(C(F)(F)F)c2c(N)c(C(=O)Nc3cc(C)on3)sc2n1,1.2e-08M*,i,i,1e-08,i,i
CSc1nc(N)c2ncn([C@@H]3O[C@@H](COP(=O)(O)OP(=O)(O)O)[C@@H](O)[C@H]3O)c2n1,?,?,i,1.7e-09,i,i
SMILES,Fluorescein fluor,TexasRed autofl,Rhodamine fluor,A647 autofl,A488 fluor,Resorufin autofl
CN1C[C@H](c2ccccc2)C(O)([C@]2(c3ccccc3)CN(C)C[C@@H](c3ccccc3)C2=O)[C@H](c2ccccc2)C1 (some centres undefined),i,i,i,5e-09,i,i
COc1cccc2c1C(=N)c1c(O)c3c(c(O)c1C2=O)C[C@](O)(C(C)=O)C[C@@H]3O[C@H]1C[C@H](N)[C@@H](O)[C@H](C)O1,i,1e-08M*,?,2e-08,i,i
COc1cc(OC)c(/C=C2/C(=O)Nc3ccccc32)c(OC)c1,?,i,i,2.4e-08,i,i
Cc1nccn1-c1c2c(c(C#N)c3nc4ccccc4n13)CCCC2,1.4e-08M*,?,i,2.1e-08,i,i
O=C(O)c1ccccc1C1=Nc2ccc(O)cc2Oc2cc(O)ccc21,1.7e-07M*,1.3e-08M*,?,3.6e-08,?,?
CN1CCc2c(sc3c2C(=O)NC(c2ccc4c(c2)OCO4)N3)C1 (centres undefined),?,?,i,2.3e-08,i,i
O=C1c2cccnc2C(=O)N1Cc1ccc(F)cc1,8.2e-08M*,i,i,1e-09,?,i
COc1ccc(C[N+](C)(C)N)cc1OC,i,i,i,1.4e-09,i,i
CCNc1cccc2c1C(=O)N(C)C2=O,2.7e-07M*,i,i,5.1e-08,1.3e-08M*,i
C[C@@H](CNC(N)=O)NC(N)=O,?,i,i,2.9e-08,i,i
CC(C)/C(=N/[N+](C)(C)C)c1ccccc1,?,i,i,1e-09,i,i
COc1cc(C2C3CN(C)CC=C3C(C#N)=C(N)C2(C#N)C#N)ccc1OC(C)C (centres undefined),3.6e-08M*,i,i,8.6e-09,?,i
Cc1ccc(S(=O)(=O)c2cc3c(=O)n4ccccc4nc3n(Cc3ccco3)c2=N)cc1,1.5e-08M*,?,i,7.5e-09,i,i
COCCNC(=O)C(C#N)c1nc2ccccc2nc1N1CCCCCC1 (centres undefined),?,i,i,2.7e-08,i,i
Cn1cnnc1Sc1nc2ccccc2nc1NS(=O)(=O)c1ccccc1,?,i,i,7e-09,i,i
Cc1csc(NC(=O)c2sc3nc(-c4cccs4)ccc3c2N)n1,1.4e-08M*,i,i,1e-09,i,i
N#Cc1cccc(NC(=O)N2CC[C@@]3(CCCNC3)C2)c1,i,i,i,1e-09,i,i
Cc1ccc(S(=O)(=O)N2CCC(C(=O)Nc3nnc(C4CCCC4)s3)CC2)cc1,1.2e-08M*,i,i,1.1e-09,i,i
CN(C)c1ccc(/C=C/C(O)=C2/C(=O)N(C)C3(C)CC2c2ccccc2O3)cc1 (centres undefined),1.6e-08M*,i,i,1e-09,i,i
